Our source for the PBM binding z-score values is the supplement of paper PMC6555819.

One test deals with LXRa homodimer (NR concentration 270 nM). Description: PBM binding z-score (relative to random genomic background probes); higher = stronger binding; sequences stand for … in GC…GCGATTGACAGCGTAGAATGAAGG
The method, boiled down:
(§1)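 Each nuclear receptor dimer, without ligand, was incubated for 1 h on custom Agilent 4×180K protein-binding microarrays. Binding was detected with antibodies against each partner (one per run), and scanned fluorescence was regression-normalized. The binding z-scores are referenced to random human genomic background probes.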
As for CCGACTGGGGCATAAGGTTACTATAAGCCAGCCC, the PBM binding z-score was determined as 0.0863.
Regarding CTCGAAAGGTCGGTTGAGGTGAGTACACGGATAA, the PBM binding z-score was -0.128.
The same measure, in the same setting: for AATACAGGGTCACTATGCCAGAGTAGGTACGAAT the value was 1.16; for TAGCCTAGGTCAGATCGGGCCTGTATACGCTATA, -0.411.
TATACAGGGTCAAAGGCCAGGGTACGAATGTCGA: the PBM binding z-score turned out to be 2.51.
Take TCTAGTTGGTCACGGAGGTCACACTCGACGGGTA: the PBM binding z-score turned out to be 2.58.
As for AGTTAAAGTTCACTAGGTAACGTAAGATTCAGCT, the PBM binding z-score stood at 3.45.
In turn, CCTTACGGGTCACTGACAGGTTATACCATTTGGA registered a PBM binding z-score of 0.698.
For the sequence ACCGAAAGGTCGTGAGGTGAGTATACAGAAAGGC, the PBM binding z-score is -0.204.
On the same count and under the same terms, the value for CGTCCAAGGTGAAGGTCAGTGAAAGAGACTCGAA was -0.233; that for ATCTCTAGGTAGGACTCAGTTCAGTGAAGAACGC was 0.659; that for ACTATTAGTTGAGACGACGGCAACCGATAGGTTG was -0.396.
Same read-out and setting: the value for ATCACTAGGTAAGACTCAGTTCAGTGAAGAACGC was 0.227.
Same read-out and setting: the value for TCATATAGGTAAATGCTAGGTGTAAGTCCGATCT was 0.2.
In turn, CTCGAAAGGTCGTGCTCAGGTGGGTATACCAAAC had a PBM binding z-score of 0.337.
In turn, AGAATGAGCTTATTAAGATCAGGGAATTGCGGTC returned a PBM binding z-score of -0.374.
The sequence TCTCGGAGGACACGACAGGTCAGAGCTCGACATC showed a PBM binding z-score of 0.823.
The same measure, in the same setting: for TCTTGTAGATCAGGCAGGTTAAGAAAGCCTGAGT the value was -0.308; for GATACAGGGTCAGCTAGAGGCCAAAGTATGGAAA, 0.0556.
On to CCTATTAGTTGACCATAAGGGTAACCGAAGCTCG, for which the PBM binding z-score came to 0.682.
In the case of ATCTCTAGGTAAAGATAGTTCAGTGGATGCAAAT, the PBM binding z-score was found to be 0.642.
Still for that read-out and setting: the value for CAGCCTAGGTCAGTGCCAGTATAGGAGGAACGTT was -0.00279; that for CGAACTAGGTCATTGACAGGACAGAGAATAGTAA was 0.538.
Same read-out and setting: for CGCACGAGGGCATGAGTTGATAGCAAATGCCGAT the value was -0.626; for ACAGACAGGTGAGTGAAGATAACTCAGCTGGACG, -0.558; for GCGACTGGGGCATCCGCAGGTTACCATAACTTAA, -0.324.
On the same count and under the same terms, the value for ACTAGCAGGCCAAGTGTGGGTCACTCAAACAAAG was -0.486; that for GATACAGGGTCAAGGCGAGAGTACGCGTATTGAT was -0.0981.
Take ACAGACAGGTGAGTAAAGGTAACTCAGCTGGACG: the PBM binding z-score was -0.568.
Regarding ACTAGTTGGTCAGCTGAGGTCACCCACAATTCGG, the PBM binding z-score stood at 2.1.
Still for that read-out and setting: the value for CCGAGTGGGGCAAGGTTACCATAACGCACAGCCA was -0.227; that for CAAACTAGGTCAAGAGGTCAAAATCCGCTTCCCG was 5.14.
Still for that read-out and setting: for CCGACTTGGGCATAAGGTTACCATAAGCCAGCCC the value was -0.195; for CGTTACGGGTCACTGACAGGTTATAGCATTTGGA, 0.216; for CGAGCTAGGTCATCCAGGACAGTGAATACATTGA, 0.492.
The same measure, in the same setting: for CCTAGTTGGTCAAGTTCACACACGCTATAGGTAC the value was 1.74; for CGTCCAAGGTCATAGGAGGTCAGTGTAGACAGAT, 4.98; for CCTAGTTGGTCAGCAGGTCACACACCGGATATGA, 1.16.
The sequence CGTCCAAGGCCAGCAGGTCAGTGAAAGCGACGTG came in with a PBM binding z-score of -0.472.
For TCTATTATTTGATTAGGGCAACCGAAACAGCGGA, the PBM binding z-score came out at 1.29.

The test system of another test is LXRb:RXRa (NR concentration 270 nM, RXRa partner concentration 90 nM). Described as above. In a few lines: as §1
The sequence CCGACTGGGGCATAAGGTTACTATAAGCCAGCCC displayed a PBM binding z-score of 1.26.
On the same count and under the same terms, for CTCGAAAGGTCGGTTGAGGTGAGTACACGGATAA the value was 1.5.
Sequence AATACAGGGTCACTATGCCAGAGTAGGTACGAAT yielded a PBM binding z-score of 3.79.
TAGCCTAGGTCAGATCGGGCCTGTATACGCTATA came in with a PBM binding z-score of 0.501.
TATACAGGGTCAAAGGCCAGGGTACGAATGTCGA yielded a PBM binding z-score of 4.8.
TCTAGTTGGTCACGGAGGTCACACTCGACGGGTA showed a PBM binding z-score of 3.06.
On the same count and under the same terms, the value for AGTTAAAGTTCACTAGGTAACGTAAGATTCAGCT was 2.98.
Still for that read-out and setting: the value for CCTTACGGGTCACTGACAGGTTATACCATTTGGA was 3.61; that for ACCGAAAGGTCGTGAGGTGAGTATACAGAAAGGC was 3.02; that for CGTCCAAGGTGAAGGTCAGTGAAAGAGACTCGAA was 1.25.
The same measure, in the same setting: the value for ATCTCTAGGTAGGACTCAGTTCAGTGAAGAACGC was 0.518; that for ACTATTAGTTGAGACGACGGCAACCGATAGGTTG was -0.449.
The sequence ATCACTAGGTAAGACTCAGTTCAGTGAAGAACGC registered a PBM binding z-score of -0.0165.
The same measure, in the same setting: the value for TCATATAGGTAAATGCTAGGTGTAAGTCCGATCT was 0.659.
As to CTCGAAAGGTCGTGCTCAGGTGGGTATACCAAAC, the PBM binding z-score turned out to be 3.41.
The same measure, in the same setting: for AGAATGAGCTTATTAAGATCAGGGAATTGCGGTC the value was -0.82; for TCTCGGAGGACACGACAGGTCAGAGCTCGACATC, 0.827; for TCTTGTAGATCAGGCAGGTTAAGAAAGCCTGAGT, 0.209.
In turn, GATACAGGGTCAGCTAGAGGCCAAAGTATGGAAA gave a PBM binding z-score of 3.09.
Same read-out and setting: for CCTATTAGTTGACCATAAGGGTAACCGAAGCTCG the value was 0.604; for ATCTCTAGGTAAAGATAGTTCAGTGGATGCAAAT, 0.57; for CAGCCTAGGTCAGTGCCAGTATAGGAGGAACGTT, 0.349.
Take CGAACTAGGTCATTGACAGGACAGAGAATAGTAA: the PBM binding z-score is 1.92.
On the same count and under the same terms, the value for CGCACGAGGGCATGAGTTGATAGCAAATGCCGAT was 0.0671; that for ACAGACAGGTGAGTGAAGATAACTCAGCTGGACG was -0.776.
Consider GCGACTGGGGCATCCGCAGGTTACCATAACTTAA, for which the PBM binding z-score was found to be 0.722.
The same measure, in the same setting: for ACTAGCAGGCCAAGTGTGGGTCACTCAAACAAAG the value was 0.691; for GATACAGGGTCAAGGCGAGAGTACGCGTATTGAT, 3.74.
Still for that read-out and setting: the value for ACAGACAGGTGAGTAAAGGTAACTCAGCTGGACG was -0.0938; that for ACTAGTTGGTCAGCTGAGGTCACCCACAATTCGG was 3.2.
As for CCGAGTGGGGCAAGGTTACCATAACGCACAGCCA, the PBM binding z-score stood at 0.664.
CAAACTAGGTCAAGAGGTCAAAATCCGCTTCCCG yielded a PBM binding z-score of 5.6.
In the case of CCGACTTGGGCATAAGGTTACCATAAGCCAGCCC, the PBM binding z-score is 0.516.
Still for that read-out and setting: for CGTTACGGGTCACTGACAGGTTATAGCATTTGGA the value was 3.8; for CGAGCTAGGTCATCCAGGACAGTGAATACATTGA, 1.96; for CCTAGTTGGTCAAGTTCACACACGCTATAGGTAC, 2.18.
In the case of CGTCCAAGGTCATAGGAGGTCAGTGTAGACAGAT, the PBM binding z-score was found to be 6.27.
CCTAGTTGGTCAGCAGGTCACACACCGGATATGA came in with a PBM binding z-score of 2.
On the same count and under the same terms, the value for CGTCCAAGGCCAGCAGGTCAGTGAAAGCGACGTG was -0.00321.
TCTATTATTTGATTAGGGCAACCGAAACAGCGGA yielded a PBM binding z-score of 1.08.
